# Source: the supplement of paper PMC11732987, “Enantioselective OTUD7B fragment discovery through chemoproteomics screening and high-throughput optimisation” (Communications Chemistry, 2025)
# Values without a mark were called inactive.
# Assays:
# Assay in all cases: log2 ratio of Biotin-Ahx-Ub-VS probe labelling (fragment/DMSO); higher = less target engagement (more negative = stronger competition), active = hit call of the paper (q ≤ 0.05, log2 ratio ≤ -1)
# Settings in all cases: compound concentration: 200 uM; treatment time: 3 h
# ALG13 = molecular target: T1, ALG13 (UniProt Q9NP73)
# T1 sequence (whole entry): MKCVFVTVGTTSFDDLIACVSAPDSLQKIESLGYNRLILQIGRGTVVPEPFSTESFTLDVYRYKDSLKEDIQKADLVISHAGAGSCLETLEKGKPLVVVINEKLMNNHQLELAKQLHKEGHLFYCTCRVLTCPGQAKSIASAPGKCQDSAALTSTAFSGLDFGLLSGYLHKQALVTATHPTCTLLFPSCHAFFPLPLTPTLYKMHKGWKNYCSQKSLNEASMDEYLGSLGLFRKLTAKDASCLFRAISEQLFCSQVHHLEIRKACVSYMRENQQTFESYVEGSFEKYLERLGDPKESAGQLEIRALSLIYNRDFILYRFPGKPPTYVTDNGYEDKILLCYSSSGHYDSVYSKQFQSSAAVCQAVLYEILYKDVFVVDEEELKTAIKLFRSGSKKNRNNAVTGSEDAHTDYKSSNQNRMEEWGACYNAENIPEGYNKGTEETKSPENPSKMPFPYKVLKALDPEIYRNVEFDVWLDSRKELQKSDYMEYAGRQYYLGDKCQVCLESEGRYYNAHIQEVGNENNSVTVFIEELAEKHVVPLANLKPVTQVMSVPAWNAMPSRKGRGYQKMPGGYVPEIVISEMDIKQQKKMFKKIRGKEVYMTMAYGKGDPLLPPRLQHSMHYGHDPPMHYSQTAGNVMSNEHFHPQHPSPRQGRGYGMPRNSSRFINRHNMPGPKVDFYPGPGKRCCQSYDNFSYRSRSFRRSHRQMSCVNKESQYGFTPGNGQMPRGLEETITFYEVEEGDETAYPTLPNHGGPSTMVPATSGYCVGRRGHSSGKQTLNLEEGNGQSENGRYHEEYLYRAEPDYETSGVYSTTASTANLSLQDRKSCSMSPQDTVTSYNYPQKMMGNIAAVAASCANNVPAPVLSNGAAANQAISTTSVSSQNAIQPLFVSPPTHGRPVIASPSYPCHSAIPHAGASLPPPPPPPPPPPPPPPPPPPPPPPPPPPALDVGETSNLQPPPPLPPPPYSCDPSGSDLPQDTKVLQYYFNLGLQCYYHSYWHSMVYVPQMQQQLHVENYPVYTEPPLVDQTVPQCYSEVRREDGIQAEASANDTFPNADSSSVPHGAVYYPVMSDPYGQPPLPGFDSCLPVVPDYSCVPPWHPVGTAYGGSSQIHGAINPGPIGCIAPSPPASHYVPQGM
# Outline: (§1)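 HEK293T lysate (495 µg per sample, in Tris/CHAPS/IGEPAL buffer with protease inhibitors) was exposed in triplicate for 3 h to fragment at 200 µM or to vehicle, then to Biotin-Ahx-Ub-VS at 0.5 µM final for 1 h. Labelled DUBs were enriched on NeutrAvidin, digested with LysC and trypsin, and analysed by diaPASEF LC-MS/MS. Spectronaut label-free quantities were normalised to the global median, and values are average log2 ratios of fragment over vehicle from an unpaired t-test. Only proteins with ≥2 unique peptides were used.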
# ATXN3 = ATXN3 (UniProt P54252)
# ATXN3, sequence (P54252 whole entry): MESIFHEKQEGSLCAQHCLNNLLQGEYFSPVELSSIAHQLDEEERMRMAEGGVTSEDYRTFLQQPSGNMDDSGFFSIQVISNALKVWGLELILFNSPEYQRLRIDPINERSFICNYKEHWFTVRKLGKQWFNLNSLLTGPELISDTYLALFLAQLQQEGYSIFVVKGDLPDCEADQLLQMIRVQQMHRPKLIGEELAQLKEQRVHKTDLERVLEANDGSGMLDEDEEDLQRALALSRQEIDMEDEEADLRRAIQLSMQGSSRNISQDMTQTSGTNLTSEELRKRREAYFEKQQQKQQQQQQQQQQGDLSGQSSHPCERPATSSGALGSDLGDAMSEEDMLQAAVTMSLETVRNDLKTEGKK
# Outline: as §1
# BAP1 = molecular target: T2, BAP1 (UniProt Q92560)
# T2 sequence (whole entry): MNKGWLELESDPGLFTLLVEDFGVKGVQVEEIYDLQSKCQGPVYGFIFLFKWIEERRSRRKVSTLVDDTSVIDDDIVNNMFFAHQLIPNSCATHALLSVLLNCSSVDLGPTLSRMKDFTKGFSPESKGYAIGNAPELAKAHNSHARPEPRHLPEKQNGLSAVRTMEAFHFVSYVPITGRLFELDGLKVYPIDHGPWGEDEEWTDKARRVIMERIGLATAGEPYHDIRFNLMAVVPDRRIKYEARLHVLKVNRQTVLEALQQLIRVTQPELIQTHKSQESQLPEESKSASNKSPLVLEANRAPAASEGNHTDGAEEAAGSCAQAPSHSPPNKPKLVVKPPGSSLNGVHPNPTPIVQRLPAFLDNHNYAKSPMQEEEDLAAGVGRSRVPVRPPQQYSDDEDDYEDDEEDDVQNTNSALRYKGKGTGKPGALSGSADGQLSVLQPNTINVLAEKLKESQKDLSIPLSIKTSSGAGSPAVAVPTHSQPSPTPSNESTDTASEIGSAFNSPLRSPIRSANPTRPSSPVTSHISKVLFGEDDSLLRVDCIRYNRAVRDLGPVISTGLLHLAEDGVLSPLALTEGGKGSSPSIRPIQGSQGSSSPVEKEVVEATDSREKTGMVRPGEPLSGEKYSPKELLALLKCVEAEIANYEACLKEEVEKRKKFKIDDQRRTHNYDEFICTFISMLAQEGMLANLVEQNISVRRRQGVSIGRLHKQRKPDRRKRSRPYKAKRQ
# Outline: as §1
# EIF3F = EIF3F (UniProt O00303)
# EIF3F, sequence (O00303 whole entry): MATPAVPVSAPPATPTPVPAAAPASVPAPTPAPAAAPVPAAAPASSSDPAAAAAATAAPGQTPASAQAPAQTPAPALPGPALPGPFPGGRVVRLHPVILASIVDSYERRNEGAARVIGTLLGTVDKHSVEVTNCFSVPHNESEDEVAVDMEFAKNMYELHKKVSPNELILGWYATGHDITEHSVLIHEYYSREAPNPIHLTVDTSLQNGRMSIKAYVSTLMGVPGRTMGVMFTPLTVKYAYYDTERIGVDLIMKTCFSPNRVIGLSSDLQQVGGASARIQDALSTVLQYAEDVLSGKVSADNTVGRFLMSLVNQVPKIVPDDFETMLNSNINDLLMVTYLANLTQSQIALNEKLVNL
# Outline: as §1
# EIF3H = EIF3H (UniProt O15372)
# EIF3H, sequence (O15372 whole entry): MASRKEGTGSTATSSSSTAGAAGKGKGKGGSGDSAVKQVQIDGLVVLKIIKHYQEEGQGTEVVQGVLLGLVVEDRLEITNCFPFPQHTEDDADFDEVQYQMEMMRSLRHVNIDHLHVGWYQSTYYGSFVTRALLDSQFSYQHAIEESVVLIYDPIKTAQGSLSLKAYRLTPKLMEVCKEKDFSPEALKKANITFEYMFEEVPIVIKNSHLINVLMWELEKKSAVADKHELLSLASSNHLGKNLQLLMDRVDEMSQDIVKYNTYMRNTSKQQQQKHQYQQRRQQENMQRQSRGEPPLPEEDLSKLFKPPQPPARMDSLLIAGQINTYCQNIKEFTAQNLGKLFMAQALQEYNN
# Outline: as §1
# FAM105A = molecular target: T3, FAM105A (UniProt Q9NUU6)
# T3 sequence (whole entry): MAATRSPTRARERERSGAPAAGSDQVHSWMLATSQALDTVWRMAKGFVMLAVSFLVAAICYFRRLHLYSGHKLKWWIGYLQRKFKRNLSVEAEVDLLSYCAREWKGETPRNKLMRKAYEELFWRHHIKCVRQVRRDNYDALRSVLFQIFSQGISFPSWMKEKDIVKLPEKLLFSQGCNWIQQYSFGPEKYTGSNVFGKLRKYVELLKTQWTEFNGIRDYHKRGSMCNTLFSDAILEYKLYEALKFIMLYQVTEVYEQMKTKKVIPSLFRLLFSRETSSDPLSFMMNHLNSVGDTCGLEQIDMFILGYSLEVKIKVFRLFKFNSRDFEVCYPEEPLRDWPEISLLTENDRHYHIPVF
# Outline: as §1
# OTUB1 = OTUB1 (UniProt Q96FW1)
# OTUB1, sequence (Q96FW1 whole entry): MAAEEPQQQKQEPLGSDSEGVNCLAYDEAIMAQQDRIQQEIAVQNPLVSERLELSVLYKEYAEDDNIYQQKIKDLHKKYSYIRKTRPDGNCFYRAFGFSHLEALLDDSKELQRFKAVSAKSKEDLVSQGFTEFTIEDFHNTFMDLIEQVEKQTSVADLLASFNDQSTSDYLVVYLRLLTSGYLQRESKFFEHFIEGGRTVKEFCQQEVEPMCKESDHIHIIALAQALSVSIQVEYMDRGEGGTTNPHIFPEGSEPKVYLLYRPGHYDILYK
# Outline: as §1
# OTUD4 = molecular target: T4, OTUD4 (UniProt Q01804)
# T4 sequence (whole entry): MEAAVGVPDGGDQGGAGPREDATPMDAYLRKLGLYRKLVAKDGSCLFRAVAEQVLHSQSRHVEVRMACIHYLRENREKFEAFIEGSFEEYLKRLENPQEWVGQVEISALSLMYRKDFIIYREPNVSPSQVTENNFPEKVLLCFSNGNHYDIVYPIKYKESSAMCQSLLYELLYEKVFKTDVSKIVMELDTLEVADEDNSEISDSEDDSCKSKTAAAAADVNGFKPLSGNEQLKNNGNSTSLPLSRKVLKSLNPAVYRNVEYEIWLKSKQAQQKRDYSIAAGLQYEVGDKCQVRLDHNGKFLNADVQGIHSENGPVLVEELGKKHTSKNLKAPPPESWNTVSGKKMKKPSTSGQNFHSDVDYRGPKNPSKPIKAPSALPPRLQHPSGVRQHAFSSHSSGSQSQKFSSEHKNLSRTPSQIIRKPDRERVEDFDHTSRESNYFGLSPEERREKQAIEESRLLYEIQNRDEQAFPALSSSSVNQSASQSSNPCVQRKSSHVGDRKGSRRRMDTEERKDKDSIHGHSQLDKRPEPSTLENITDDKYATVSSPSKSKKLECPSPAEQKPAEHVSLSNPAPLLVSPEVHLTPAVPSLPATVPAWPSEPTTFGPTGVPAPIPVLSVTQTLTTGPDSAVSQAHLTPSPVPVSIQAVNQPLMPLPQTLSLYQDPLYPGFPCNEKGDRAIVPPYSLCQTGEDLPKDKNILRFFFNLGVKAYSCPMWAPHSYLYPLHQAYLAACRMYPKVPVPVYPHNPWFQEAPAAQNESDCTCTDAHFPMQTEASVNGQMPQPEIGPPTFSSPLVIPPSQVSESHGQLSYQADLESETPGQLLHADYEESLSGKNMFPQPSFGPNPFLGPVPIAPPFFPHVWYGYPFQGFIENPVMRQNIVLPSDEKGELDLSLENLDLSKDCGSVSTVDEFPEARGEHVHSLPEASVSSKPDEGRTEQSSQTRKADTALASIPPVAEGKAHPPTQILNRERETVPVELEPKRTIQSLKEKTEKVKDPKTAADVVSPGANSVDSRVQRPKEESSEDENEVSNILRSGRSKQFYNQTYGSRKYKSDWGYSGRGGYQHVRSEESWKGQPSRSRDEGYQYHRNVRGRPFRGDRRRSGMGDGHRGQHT
# Outline: as §1
# OTUD5 = molecular target: T5, OTUD5 (UniProt Q96G74)
# T5 sequence (whole entry): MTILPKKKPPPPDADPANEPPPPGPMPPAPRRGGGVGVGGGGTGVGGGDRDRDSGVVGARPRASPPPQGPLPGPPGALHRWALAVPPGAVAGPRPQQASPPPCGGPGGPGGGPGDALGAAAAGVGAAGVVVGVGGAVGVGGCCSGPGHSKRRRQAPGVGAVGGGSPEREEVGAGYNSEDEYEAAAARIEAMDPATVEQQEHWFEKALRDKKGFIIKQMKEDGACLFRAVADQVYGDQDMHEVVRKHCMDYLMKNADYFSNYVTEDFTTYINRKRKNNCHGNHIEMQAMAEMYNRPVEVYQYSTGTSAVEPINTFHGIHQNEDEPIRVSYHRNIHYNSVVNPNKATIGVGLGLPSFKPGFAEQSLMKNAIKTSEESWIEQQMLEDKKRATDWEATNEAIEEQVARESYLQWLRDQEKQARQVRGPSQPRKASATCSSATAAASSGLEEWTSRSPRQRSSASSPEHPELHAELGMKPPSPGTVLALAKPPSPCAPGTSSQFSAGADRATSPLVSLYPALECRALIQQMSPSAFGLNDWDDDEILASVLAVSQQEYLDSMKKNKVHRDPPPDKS
# Outline: as §1
structure (smiles),measurement,setting,value
CCN(Cc1ccc(C#N)cc1F)C(=O)CCl,log2 ratio of Biotin-Ahx-Ub-VS probe labelling,ALG13,0.0792
same,log2 ratio of Biotin-Ahx-Ub-VS probe labelling,ATXN3,-1.1 (active)
same,log2 ratio of Biotin-Ahx-Ub-VS probe labelling,BAP1,-0.691
same,log2 ratio of Biotin-Ahx-Ub-VS probe labelling,EIF3F,-0.201
same,log2 ratio of Biotin-Ahx-Ub-VS probe labelling,EIF3H,0.0146
same,log2 ratio of Biotin-Ahx-Ub-VS probe labelling,FAM105A,0.124
same,log2 ratio of Biotin-Ahx-Ub-VS probe labelling,OTUB1,-0.377
same,log2 ratio of Biotin-Ahx-Ub-VS probe labelling,OTUD4,-0.686
same,log2 ratio of Biotin-Ahx-Ub-VS probe labelling,OTUD5,-0.653
